High-throughput results (PubChem BioAssay)
KB-3-1 cytotox = kills parental KB-3-1 adenocarcinoma cells. actives 1.4% (n = 400,000). KB-3-1 viability, CellTiter-Glo ATP luminescence, 72 h. Potency, µM (highest dose often 46.1 µM), most hits filed as cytotoxic. AID 1347075; note: % is set by controls: 0 for no effect and ±100 for the full control effect; nearly all actives have a fitted effect of over 60% in size
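Cytotoxicity measured as CellTiter-Glo luminescence after 72 h at 37 C. Compound titrations were pinned onto drug-naive KB-3-1 parental adenocarcinoma cells grown in DMEM with 10% FBS, and normalized data fitted to concentration-response curves.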
KB-V1 MDR tox = kills drug-selected multidrug resistant KB-V1 cells | Potency, µM (top dose mostly 46.1 µM), hits mostly cytotoxic | KB-V1 MDR cells viability, CellTiter-Glo, 72 h | actives 3.4% (n = 400,000) | AID 1347076; note: % is set by controls: 0 for no effect and ±100 for the full control effect; nearly all actives have a fitted effect of over 60% in size
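Potencies derive from concentration-effect curves fitted to normalized luminescence (CellTiter-Glo) of KB-V1 cells treated for 72 h at 37 degrees C in phenol-red-free DMEM containing 10% FBS.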
ATXN2 expr inh = inhibitors of ATXN2 expression | Potency, µM (doses to about 57 µM), for inactives: at the highest dose activity change, negative = inhibition, usual class: inhibitors | actives 0.72% (n = 360,000) | HEK-293 ATXN2-luciferase reporter, luminescence, 24 h | AID 1745845; note: % is set by controls: 0 for no effect and ±100 for the full control effect; nearly all actives have a fitted effect of over 55% in size
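ATXN2-luciferase reporter cells (luciferase flanked by upstream and downstream ATXN2 gene portions) were treated 24 h at 37 °C with compounds at up to 57 uM. SteadyGlo luminescence gave expression; GF-AFC fluorescence gave viability.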
ATXN viability = cell viability loss in ATXN counter-screen | S2 cells (HEK-293 line with an ATXN2-luciferase reporter) viability, CellTiter-Fluor protease fluorescence, 24 h | Potency, µM (top dose mostly 56.7 µM), most hits filed as cytotoxic | actives 0.49% (n = 400,000); note: nearly all actives have a fitted effect of over 40% in size
TGFb SMAD3 inh = blocks TGF-b signaling | HepG2 CAGA-GFP TGF-b/SMAD3 reporter, GFP fluorescence, 18 h; TGF-beta stimulated, 500 pg/mL final | AID 588855 | actives 1.2% (n = 410,000) | Potency, µM (top dose mostly 46.1 µM), for the others: at the highest dose activity, negative = inhibition, usual class: inhibitors; note: % is set by controls: 0 for no effect and ±100 for the full control effect; nearly all actives have a fitted effect of over 65% in size
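Smad-responsive CAGA-GFP expression was quantified in HEPG2 cells exposed to compounds and 500 pg/mL final TGF-beta for 18 h at 37 degrees C; unstimulated wells defined full inhibition.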
HepG2 viability = HepG2 cytotoxicity, counter-screen for TGF-b inhibitors | HepG2 CAGA-GFP viability, ATP luminescence, 18 h | Potency, µM (top dose mostly 46.1 µM), inactives show top-dose activity change, negative = cytotoxicity, usual class: cytotoxic | actives 0.76% (n = 410,000) | AID 588856
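CellTiter-Glo luminescence gave cytotoxicity after 18 hours at 37 degrees C. The cells were HepG2 CAGA-GFP in 1% FBS DMEM, stimulated with 500 pg/mL TGF-beta after compound addition. %Activity was normalised to no-cell wells (complete cell-killing) and DMSO (no toxicity), and curves were fitted and classified.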
* marks the source's active call; other numbers are inactive results; i = inactive; ? = inconclusive; · = not tested or not shown; ! = not active in a repeat. In the library only some 5.9% were active in any assay of this set; here they are far more common. Calls come from the whole dose curve; as a rule, active = well fitted curve in the direction sought with a large enough effect; inconclusive = small, poorly fitted or top-dose-only effect, or another doubt; inactive = no such curve, though single readings can be large; an effect the other way counts as inactive or inconclusive. Potency is the fitted concentration of half-maximal effect.

SMILES	KB-3-1 cytotox	KB-V1 MDR tox	ATXN2 expr inh	ATXN viability	TGFb SMAD3 inh	HepG2 viability
C#CCN(C[C@@H]1[C@@H](OC(=O)NC2CC2)[C@@H](OC(=O)NC2CC2)CN(C(=O)OC(C)C)N1C(=O)OC(C)C)S(=O)(=O)c1ccc(C)cc1	i	i	-7.9%	?	-11.4%	-7.2%
CCCCNC(=S)Nc1ccc(Cl)cc1	i	16.4µM*	15.4%	i	3.2%	-7.9%
O=C(/C=C/c1ccc2c(c1)OCO2)Nc1nncs1	5.8µM*	i	-22.5%	i	?	-43.2%
Cc1nc(SCC(=O)Nc2ccc(F)cc2)c(C#N)c(C)c1CC(=O)c1ccc(Br)cc1	16.4µM*	?	?	?	?	12.8%
N#Cc1ccsc1NC(=O)c1ccc(Cl)c([N+](=O)[O-])c1	i	?	·	i	7.08µM*	-33.8%
Cc1cc(C)c(/C=N/NC(N)=O)c(C)c1/C=N/NC(N)=O	3.66µM*	?	5.5%	i	-1.7%	6.3%
CCOC(=O)[C@H]1O[C@H]1C(=O)N[C@@H](CC(C)C)C(=O)NCCC(C)C	·	·	0.4%	·	·	·
Cc1sc2ncnc(NCc3cccs3)c2c1C	?	2.59µM*	?	i	-7.0%	-25.7%
CCC(Oc1ccccc1)C(=O)Nc1cc(-c2ccccc2OC)nn1-c1ccccc1 (stereo not given)	i	i	12.8%	?	?	-25.1%
CN1N=C(N)c2cn(C3OC(COP(=O)(O)O)C(O)C3O)c3ncnc1c23 (stereo not given)	1.84µM*	?	16.5%	i	0.282µM*	-40.8%
CCc1nc2cccnc2n1-c1ccc(CC(=O)O)cc1	i	i	-1.6%	i	1.6%	4.6%
C[C@@H](c1ccccc1)N1C[C@@H](COCc2ccccc2)Oc2cc(N3CC[C@H](N(C)C)C3)ccc2S1(=O)=O	?	i	-1.7%	i	·	·
CCOC(=O)C1=C(C)NC(=O)NC1c1ccc(-c2ccc(Cl)cc2)o1 (stereo not given)	?	20.6µM*	?	i	0.3%	-17.6%
Oc1ccc(C[C@H]2CNCCN2CCc2cccc(F)c2)cc1	i	i	-3.1%	i	-3.6%	-8.6%
O=[N+]([O-])c1c(NCCCO)cc(N2CCN(Cc3ccc4c(c3)OCO4)CC2)c2nonc12	i	16.4µM*	-35.6%	?	-14.7%	-39.5%
CC(C)C[C@@H](CN1CCCC1CN1C(=S)NC[C@@H]1Cc1ccccc1)N1C[C@H](Cc2ccc(O)cc2)N(CCc2ccccc2)C1=S (stereo not given in full)	?	?	-34.8%	?	·	·
O=C(/C=C/c1ccc2c(c1)OCO2)Nc1nc(-c2ccccc2)cs1	7.31µM*	?	-24.5%	?	7.6%	-7.2%
CN(C)CCCN(C(=O)CCc1ccccc1)c1nc2ccc(Cl)cc2s1	?	23.1µM*	?	i	?	-104.9%
COc1ccc(C)cc1N1C(=N)/C(=C2/Nc3ccccc3S2)C(c2ccccc2)C1=O (stereo not given)	?	20.6µM*	2.6%	i	23.8%	-8.9%
CCN1C(=O)N[C@@H](c2cccc(C(F)(F)F)c2)C(C(=O)OC)=C1C	i	i	-8.0%	i	0.5%	-6.9%
COc1ccccc1CCNC(=O)C1CCN(c2nnc(-n3cccc3CNc3ccc(C)cc3)s2)CC1	·	·	·	·	0.0%	-29.2%
O=C(Nc1ncc([N+](=O)[O-])s1)c1cccs1	?	16.4µM*	6.0%	?	?	12.6µM*!
COc1ccc(Cl)cc1NC(=O)C1COc2ccccc2O1 (stereo not given)	i	i	7.9%	i	-12.3%	-18.1%
N#CN=c1snc(-c2ccccc2Cl)n1-c1ccc(F)cc1	i	i	·	·	4.7%	-0.8%
O=C(/C=C/c1ccc([N+](=O)[O-])cc1)NCc1ccccn1	i	i	2.7%	i	1.7%	-15.3%
CC(C)C[C@H](NC(=O)c1nc[nH]c1C(=O)NC1CCN(C(=O)OC(C)(C)C)CC1)C(=O)OCc1ccccc1	?	?	?	?	?	12.6µM*
